CHOP inhibitor = CHOP inhibition in unfolded protein response; CHO-K1 CHOP-promoter luciferase, tunicamycin-induced, 15-18 h; inhibition, % at 10 µM; 3.8% of 220,000 active; AID 2732;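 active = compounds that reduced the stress-induced luciferase reporter signal by more than about 70% of percent inhibition, limit read from the data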;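 also: 0% = tunicamycin plus vehicle and 100% = wells without tunicamycin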
WT yeast gro inh = growth inhibition of WT yeast, mitochondrial fusion screen. mitochondrial fusion phenotypic screen, WT strain. inhibition, % at 10 µM. 2.1% of 190,000 active. AID 1362; in the data active = inhibition above about 58%; tested in S. cerevisiae
RAM inhibit = yeast RAM network inhibition. S. cerevisiae dse1pr::URA3 reporter, 5-FOA growth OD615, 2 d; analog-sensitive cbk1-as2 kinase mutant strain. AID 868. 1.8% of 190,000 active. inhibition, % at 50 µM;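 active = inhibition above a set limit, 3 SD over mean compound inhibition, cut at about 8.4% in these data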;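 also: 0% = DMSO-only wells with no growth and 100% = 10 µM 1-NA-PP1 full growth; inhibition rescues growth on 5-FOA so higher OD means more RAM inhibition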
L major viab = Leishmania major promastigote growth inhibition | Leishmania major promastigotes, resazurin fluorescence viability | 9% of 200,000 active | inhibition, % at 10 µM; in the data active = inhibition above about 50%;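 also: promastigotes grown with compound for 44 hours at 28 °C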
* = called active by the depositor; x = no result shown. Only some compounds are listed: those with a hit (about 13% of all), similar ones and a draw of the others.

SMILES	CHOP inhibitor	WT yeast gro inh	RAM inhibit	L major viab
COCCOC(=O)C1=C(C)NC(=S)NC1/C=C/c1ccccc1 (configuration not stated)	4.0	-11.5	3.0	41.1
CCCOc1ccc(C(=O)NNC(=S)NC(C)=O)cc1	29.9	14.3	0.4	96.6*
CCc1nc2sc3c(O)cc(=O)[nH]c3c2cc1C	2.0	-0.9	5.3	-3.2
C/C=C/C(=O)Nc1nnc(-c2ccccc2C)s1	84.5*	-16.5	1.1	-4.1
O=C(/C=C/c1ccco1)NC(=S)NNC(=O)c1ccco1	28.7	1.7	-1.4	93.6*
COc1cccc(CSc2nc3ccccc3[nH]2)c1	10.6	10.7	0.0	0.3
CCN1CCCC1CNC(=O)c1ccc(Sc2ccc(F)cc2)c([N+](=O)[O-])c1 (configuration not stated)	25.7	25.7	2.0	100.3*
CCOc1cc(/C=N/Nc2nc(N3CCCCC3)nc(N3CCCCC3)n2)ccc1OC(=O)c1ccco1	-6.3	18.0	2.0	57.8*
COc1ccc(-c2nc3nc(C)c(Cc4ccccc4)c(=O)n3[nH]2)cc1	-2.7	0.2	2.3	-1.3
COc1cccc(Nc2nnc(SCC(=O)N(CC(C)C)CC(C)C)s2)c1	57.0	5.7	7.5	99.1*
CCN(c1ccccc1)S(=O)(=O)c1ccc(Cl)c(NC(=O)CN2CCCCCC2)c1	55.3	x	x	x
O=c1cc(N2CCN(c3cccc(Cl)c3)CC2)[nH]c(=O)n1C1CCCCC1	74.0*	9.5	3.4	-0.6
Cc1ccc(-c2nc(CN(Cc3c(C)nn(C)c3C)C(C)C)c(C)o2)o1	-5.1	3.0	-0.5	-3.0
CC1CCN(CCCOc2ccc(OCc3ccccc3)cc2)CC1	5.9	62.6	1.3	100.2*
CCCc1cc(=O)[nH]c(SCC)n1	18.0	17.6	1.0	-8.0
COc1ccc(CCNC(=O)Cn2c(=O)[nH]c3ccsc3c2=O)cc1OC	19.7	-15.1	3.4	-11.6
Cc1cccc(-n2c(SCC(=O)NCc3ccc4c(c3)OCO4)nc3ccccc3c2=O)c1	17.3	-7.6	5.9	96.1*
O=C(NC1CCCc2ccccc21)C1CCN(S(=O)(=O)c2ccccc2)CC1 (configuration not stated)	3.5	16.6	1.2	1.1
Cc1nc(N2CCCCC2)c2c(C)c(C(=O)Nc3cccc(C(F)(F)F)c3)sc2n1	34.8	70.1*	4.8	61.8*
CCOC(=O)C(=Cc1ccc(Br)cc1)C(=O)OCC	105.3*	x	x	x
COc1cc(C(=O)NC2CCCCC2)ccc1OCc1ccc(Cl)cc1Cl	84.8*	10.4	3.7	73.6*
CCOC(=O)c1sc(Nc2ccc(OCC)cc2)nc1C	73.2*	4.7	3.0	-6.8
Cc1[nH]c2ccccc2c1/C=N/Nc1ccccn1	15.7	15.9	2.1	56.0*
FC(F)(F)c1cccc(-c2nc3nc(Cl)c(Cl)nc3[nH]2)c1	73.7*	x	x	x
O=C(COC(=O)c1cc(=O)c2ccccc2o1)NC1CCCC1	-11.2	3.2	1.1	-6.2
SMILES	CHOP inhibitor	WT yeast gro inh	RAM inhibit	L major viab
Cc1ccc(-n2ncc3c(N4CCN(c5ccccc5)CC4)ncnc32)c(C)c1	84.4*	43.9	2.8	1.2
CCOC(=O)c1ccc(NC(=O)c2cn(CCC#N)nc2-c2ccc3c(c2)OCCO3)cc1	2.3	-17.0	2.1	68.3*
COC(=O)CC1C(=O)NCCN1C(=O)CSc1nnnn1-c1ccc(OC)cc1 (configuration not stated)	-5.9	9.4	1.2	-3.8
CN(C)c1nc(N)c2ncc(=S)[nH]c2n1	-2.8	-5.8	2.6	-6.7
COc1cc(O)c(/C=N/NC(=O)c2ccncc2)c(OC)c1[N+](=O)[O-]	20.2	-9.8	0.4	-2.1
Cc1cc(C)c(OCCOCCN(C)C)c(Br)c1	12.2	-3.6	-1.5	96.3*
Cc1ccc(Cn2c(O)c(N=NC(=S)Nc3ccccc3F)c3ccccc32)cc1	-17.1	5.9	5.0	96.6*
CCOc1ccc(-c2nnc(Nc3ccc(OC)c(C(=O)N4CCCCC4)c3)c3ccccc23)cc1	23.8	10.6	0.4	61.1*
Cn1c(NC2CCCCC2)c(N=O)c(=O)n(C)c1=O	8.2	9.8	0.6	-8.5
Cc1ccc(NC(=O)CSc2nnc(CNC(=O)C34CC5CC(CC(C5)C3)C4)n2-c2ccc(F)cc2)cc1	79.2*	15.7	-0.5	15.5
COc1ccccc1OCCOc1ccc(C(=O)c2ccccc2)cc1	11.7	17.1	10.0*	4.4
CN1/C(=C\P(=O)(N(C)C)N(C)C)C(C)(C)c2ccccc21	5.1	6.6	0.8	98.5*
CN(C(=O)Nc1ccc(Cl)cc1Cl)C1CCCC1	-0.8	-6.0	0.6	0.6
Cc1ccc(OCc2nc(-c3ccccn3)no2)c(Br)c1	67.8	6.3	-0.2	-3.3
COc1ccc(-c2nnc3sc(-c4ccco4)nn23)cc1OC	-4.3	-11.3	3.6	35.8
Cc1ccccc1C(=NC(=O)c1ccccc1)c1ccccc1	72.2*	-1.4	4.3	5.4
Cc1ccc(NC(=O)COC(=O)c2cccc(N3C(=O)c4ccccc4C3=O)c2)cc1	42.9	x	x	x
O=C(C[n+]1ccc(-c2nnc3n2CCC3)cc1)c1ccc(Cl)c(Cl)c1	43.3	1.5	0.5	-4.9
COc1ccc(C(=O)N2c3ccccc3C=CC2C#N)cc1 (configuration not stated)	9.0	-19.8	2.0	-1.4
CC1(c2cccc3ccccc23)NC(=O)N(CC(=O)NC2CCS(=O)(=O)C2)C1=O (configuration not stated)	-10.3	10.5	0.6	-6.2
Cc1cccc(OCCCC(=O)Nc2ccc(N(C)C)cc2)c1	1.2	-0.3	0.7	96.5*
COc1ccc(Cl)cc1-n1c(C)cc(C=O)c1C	2.1	2.1	2.2	78.1*
CC1CCCN(c2ccc([N+](=O)[O-])s2)C1 (configuration not stated)	-10.2	-0.7	2.4	-7.2
O=C(/C=C/c1ccccc1)c1cc(Br)ccc(=O)c1O	-15.8	3.7	0.1	77.4*
C=CCNC(=O)CCC(=O)NNc1nc2ccccc2c2nc(-c3ccccc3)nn12	28.7	-8.1	2.2	-3.4
CCOC(=O)C1(Cc2ccccc2C)CCCN(Cc2ccc(NC(C)=O)cc2)C1 (configuration not stated)	7.2	13.6	1.9	27.4
CCOC(=O)c1ccc(NS(=O)(=O)c2ccc(SC)cc2)cc1	78.0*	-6.2	3.2	-4.7
CCC(C)/C(C)=N/NC(=O)c1ccc(CSc2nc3ccccc3s2)cc1 (configuration not stated)	47.5	20.4	0.5	12.8
O=C(Nc1nnc(Cc2ccccc2)s1)c1ccco1	-34.1	-6.0	2.1	-7.6

Assay outcomes from PubChem BioAssay.
